Screening data as filed in PubChem BioAssay.
VP16 counter: Gal4-VP16 reporter inhibition counter-screen | Potency, µM (titrated, usually from 53.6 µM), inactives show at the top dose activity, negative = inhibition, usual class: inhibitors | Drosophila S2 Gal4-VP16 UAS-luciferase, luminescence, 20 h | actives 3.5% (n = 310,000) | AID 2546;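 note: Gal4-VP16 expression switched on by copper sulfate through the metallothionein promoter; nearly all actives have a fitted effect of over 50% in size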
RORgamma inh: ROR gamma (mouse) transcription inhibition; P51450; Drosophila S2 Gal4-RORgamma UAS-luciferase reporter, 20 h; Potency, µM (doses to about 53.6 µM), without a hit: top-dose activity change, negative = inhibition, actives largely listed as inhibitors; actives 5.4% (n = 310,000); AID 2551; note: nearly all actives have a fitted effect of over 60% in size
Target sequence (P51450 whole entry, looked up, the tested form may be a part): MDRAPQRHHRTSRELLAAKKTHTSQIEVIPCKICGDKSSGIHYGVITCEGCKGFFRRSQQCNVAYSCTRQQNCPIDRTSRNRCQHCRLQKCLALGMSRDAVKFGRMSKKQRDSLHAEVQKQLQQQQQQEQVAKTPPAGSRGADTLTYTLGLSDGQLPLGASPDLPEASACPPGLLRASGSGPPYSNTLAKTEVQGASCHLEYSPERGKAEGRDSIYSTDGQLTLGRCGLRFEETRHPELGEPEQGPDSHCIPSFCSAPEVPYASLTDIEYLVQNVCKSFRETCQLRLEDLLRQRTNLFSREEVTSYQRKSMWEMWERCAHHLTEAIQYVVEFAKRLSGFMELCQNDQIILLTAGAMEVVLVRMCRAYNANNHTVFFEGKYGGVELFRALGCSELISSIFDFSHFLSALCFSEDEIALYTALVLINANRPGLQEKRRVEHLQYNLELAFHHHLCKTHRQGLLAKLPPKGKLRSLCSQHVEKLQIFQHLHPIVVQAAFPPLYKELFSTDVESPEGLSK
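Stable Schneider cell line, Gal4 DNA-binding domain fused to ROR gamma, UAS-luciferase. Cmpd 1 hr RT → CuSO4 700 uM final → 20 hr RT → luciferase reagent 10 min → luminescence.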
ALOX12 inh: blocks human arachidonate 12S-lipoxygenase | Potency, µM (top dose mostly 108 µM), inactives show top-dose activity change, negative = inhibition, hits mostly inhibitors | purified 12hLO, xylenol orange hydroperoxide absorbance | actives 1.1% (n = 580,000) | AID 1671190 | P18054
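Purified human 12hLO (150 nM final) in 25 mM Hepes, 0.01% Triton X-100, pH 7.0 was preincubated 15 min at room temperature with compound. Then 40 uM arachidonic acid was added, 30 min. Hydroperoxide was read by Fe-XO absorbance ratio 573/405 nm.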
TDP1 cell CPT: DT40-hTDP1 cell growth loss with CPT | chicken DT40 Tdp1-/-;hTDP1 cells + 20 nM CPT, ATP luminescence, 48 h | Potency, µM (highest dose often 46.2 µM), for inactives: top-dose activity change, negative = growth inhibition, actives largely listed as inhibitors | actives 12% (n = 420,000); note: nearly all actives have a fitted effect of over 55% in size
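Cell growth measured by CellTiter-Glo luminescence after a minimum 48 h, 37 C compound exposure with 20 nM CPT in Tdp1-knockout DT40 cells stably expressing hTDP1, seeded 400/well; qHTS titration format.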
TDP1 cell noCPT: qHTS for Inhibitors of human tyrosyl-DNA phosphodiesterase 1 (TDP1): qHTS in cells in absence of CPT; actives 15% (n = 420,000); DT40 Tdp1-/- hTDP1 cells, no CPT, ATP luminescence, 48 h; Potency, µM (titrated, usually from 46.2 µM), for the others: at the top dose activity change, negative = growth inhibition, most hits filed as inhibitors; note: nearly all actives have a fitted effect of over 55% in size
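Seeded 400 DT40-hTDP1 cells/well (vehicle DMSO, no 20 nM CPT); pinned compounds; ≥48 hr at 37 °C; CellTiter-Glo luminescence as viability measure.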
ELG1 repair inh: ELG1-dependent DNA repair inhibition; actives 2.3% (n = 330,000); HEK293T ELG1-luciferase reporter, luminescence, 16 h; DNA damage induced by 5-fluorouridine; AID 504467; Potency, µM (titrated, usually from 46.1 µM), without a hit: at the top dose activity change, negative = inhibition, most hits filed as inhibitors; note: nearly all actives have a fitted effect of over 55% in size
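5-Fluorouridine DNA damage + compound/DMSO, 2,000 cells/well, 16 h, 37 °C/5% CO2. ONE-Glo, 30 min RT, luminescence. Readout = decrease in reporter signal.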
* marks the source's active call; other numbers are inactive results; ? = inconclusive; . = no result given; [ ] = remark or other dose. An excerpt weighted towards active compounds, which were near 15% of everything screened. Calls come from the whole dose curve; as a rule, active = well fitted curve in the direction sought with a large enough effect; inconclusive = small, poorly fitted or top-dose-only effect, or another doubt; inactive = no such curve, though single readings can be large; an effect the other way counts as inactive or inconclusive. % is set by controls: 0 for no effect and ±100 for the full control effect; potency is the fitted concentration of half-maximal effect.

SMILES | VP16 counter | RORgamma inh | ALOX12 inh | TDP1 cell CPT | TDP1 cell noCPT | ELG1 repair inh
CCOC(=O)C1C(=O)CC(C)(O)C(C(=O)OCC)C1c1cccs1 (configuration not stated) | -8% | -1% | 2% | 8% | 0% | 10%
CCCCN(CCCNC(=O)c1cc(Nc2ccc(OC)c(OC)c2)nc2ccccc12)c1ccccc1 | . | . | ? | 15µM* | 13µM* | .
O=C(c1ccc2c(c1)OCO2)N1C2CCC1CN(Cc1cccnc1)C2 | . | . | 11%[6.33 µM] | . | . | .
COCCOCC(=O)N1CC[C@H]2C(=O)NCCCCCCN(Cc3ccncc3)[C@@H]2C1 | . | . | 115% | . | . | .
COc1ccc(CC(=O)Nc2nc3c(s2)C[C@@H]2[C@](C)(CO)[C@H](O)CC[C@@]2(C)[C@@H]3CC(=O)NCCNC(C)=O)cc1 | . | . | 32% | . | . | .
COCCNC(=O)CC(c1ccc(Cl)cc1)c1c[nH]c2ccc([N+](=O)[O-])cc12 (configuration not stated) | . | . | 7.1µM* | . | . | .
Cc1cccc(NC(=O)CSc2nc3ccccc3nc2N2CCC(C)CC2)c1 | . | . | 58% | 21µM* | 21µM* | .
O=C1CC2CCN(C(=O)c3ccc4c(c3)OCO4)CC2CCN1 (configuration not stated) | . | . | -1%[6.33 µM] | . | . | .
O=c1c2ccccc2[nH]c(=S)n1CCCN1CCC(Cc2ccccc2)CC1 | ? | 7.9µM* | ? | ? | ? | -20%
NCCCCCc1nnc(SCc2ccc(Cl)c(Cl)c2)o1 | 10µM* | ? | 0% | 1% | 1% | 1%
CC(C)n1nc(C(=O)Nc2ccc(S(=O)(=O)C(F)F)cc2)c2ccccc2c1=O | . | . | 0% | . | . | .
C[C@@H](NC(=O)c1ncn2c1c(=O)[nH]c1ccc(Br)cc12)c1ccccc1 | . | . | -42% | ? | 21µM* | .
Cc1cccc(NC(=O)CSc2ncc3c(n2)-c2ccc(Cl)cc2N(C)S3(=O)=O)c1 | . | . | -9% | . | . | .
COC(=O)CNC(=O)Cn1cc(C(C)=O)c2ccccc21 | . | . | 13% | . | . | .
Cc1ccc(Cl)cc1N1CCN(S(=O)(=O)c2c(C(=O)N3CCOCC3)c(C)n(C)c2C)CC1 | -2% | ? | 3% | ? | ? | ?
CCOC(=O)C1=C(C)N(c2ccc(C)cc2)C(=O)/C1=C\c1ccc(O)c(OC)c1 | ? | ? | ? | 15µM* | 21µM* | 0%
Cc1ccc(CN(C)C(=O)CN2C(=O)NC(c3ccccc3)(c3ccccc3)C2=O)c(C)c1 | . | . | -3% | ? | 16µM* | ?
CSc1nc(N2CCN(C)CC2)c2c(c1C#N)CC(C)(C)OC2 | 3% | -1% | 201% | 1% | -22% | 8.2µM*
COCCNc1oc(-c2ccc(S(=O)(=O)N3CCC(C)CC3)cc2)nc1C#N | . | . | 3% | . | . | .
OC[C@@H]1O[C@H](CNCc2cccc(Cl)c2)[C@H](N2CCCC2)[C@@H]1O | . | . | -2%[176 µM] | . | . | .
CCOC(=O)[C@]12CCC=C1N(Cc1ccc(Cl)cc1Cl)C(=O)[C@H](CC(=O)NCc1ccc(C)o1)C2 | . | . | ? | ? | 18µM* | .
Fc1ccc(Oc2nc3ccccc3s2)c(Br)c1 | . | . | 42% | . | . | .
COCc1nnc(NC(=O)C2c3ccccc3C(=O)N(CC(C)C)C23CCCC3)s1 (configuration not stated) | . | . | -9% | . | . | .
C=CCN1CCc2cc(O)c(O)cc2[C@H](c2ccccc2)C1 | -1% | 10% | ? | ? | 27µM* | .
CC(C)CCNC(=S)NC1CCCC1 | ? | 2.8µM* | ? | ? | ? | -4%
SMILES | VP16 counter | RORgamma inh | ALOX12 inh | TDP1 cell CPT | TDP1 cell noCPT | ELG1 repair inh
CCn1c(-c2ccccc2)c[nH]c1=S | 8.9µM* | 1.1µM* | ? | -21% | ? | 4%
Oc1ccc(/C=N/Nc2ccc(C(F)(F)F)cn2)cc1 | ? | 4.5µM* | ? | ? | -22% | ?
CCCSc1nnc(-c2nn(Cc3ccccc3)c(=O)c3ccccc23)o1 | . | . | 4% | . | . | .
NC(=NCCc1c[nH]c2ccccc12)NC(=O)c1ccc(Cl)cc1 | ? | -1% | 40µM* | ? | -17% | ?
COc1cc(/C=C(\C#N)c2ccccn2)cc(OC)c1O | -1% | 3% | ? | 9.2µM* | ? | -15%
Cc1cc(C(=O)COC(=O)CC2Sc3ccccc3NC2=O)c(C)n1-c1ccc2c(c1)OCO2 (configuration not stated) | -3% | 32% | -10% | ? | ? | 14%
CCCCC(=O)NC(c1ccc(C(C)C)cc1)c1ccc2cccnc2c1O (configuration not stated) | 2.8µM* | 2.5µM* | -10% | 5.8µM* | 3.3µM* | ?
CCOc1cc(/C=N/N=C(N)N)ccc1OCc1ccc(Cl)cc1 | 8.9µM* | ? | ? | 15µM* | 16µM* | -11%
CSc1ccc(CN2CCC(Cc3ccccc3)CC2)cc1 | -3% | -11% | 1.6µM* | ? | ? | -3%
COC[C@@H]1CN(C(=O)c2ccc3ncccc3c2)C[C@H]1c1ccncc1 | . | . | -5% | . | . | .
Oc1ccccc1-c1nc2ccccc2s1 | . | . | -6% | . | . | .
COC(=O)CNC(c1ccccc1)c1cc(Br)ccc1NC(=O)CCN1CCOCC1 (configuration not stated) | 14µM* | ? | 40µM* | 2.6µM* | 1.6µM* | 6%
COC(=O)c1ccc2nc(C[C@@H]3C[C@@H](C(C)C)[C@H](CNC4CCCCC4)C=C3C)[nH]c2c1 | . | . | -15% | . | . | .
CCOC(=O)c1cnc(-n2nc(C)cc2C)nc1N(CC)CC | 4.5µM* | 1µM* | ? | 23µM* | 16µM* | ?
CCOc1ccccc1NC(=O)Cn1c(N2CCCCC2)nc(C)c(C)c1=O | . | . | 19% | . | . | .
COc1ccc2c(c1)O[C@H]1c3ccc(O)cc3OC[C@@H]21 | . | . | 49% | -18% | -16% | .
COc1ccc(S(=O)(=O)N2c3cc(C)ccc3OCC2C(C)(C)C)cc1 (configuration not stated) | -6% | 2% | 0% | 16µM* | ? | ?
COc1ccc(CN(C(=O)c2cccc(F)c2)C2CC2)c(OC)c1 | . | . | 23% | . | . | .
O=C(NC1CCCCC1)c1ccc(CNc2nc(=S)[nH]c3ccccc23)cc1 | 2% | 13µM* | 37% | 10% | -11% | ?
CCCC(c1nnnn1Cc1ccc(OC)cc1)N1CCN(c2ccccc2)CC1 (configuration not stated) | 8% | 19% | 0% | ? | 23µM* | -8%
